Laboratory results: the supplement of paper PMC11732987, “Enantioselective OTUD7B fragment discovery through chemoproteomics screening and high-throughput optimisation” (Communications Chemistry, 2025)

Assays:
Assay in all cases: log2 ratio of Biotin-Ahx-Ub-VS probe labelling (fragment/DMSO); higher = less target engagement (more negative = stronger competition), active = hit call of the paper (q ≤ 0.05, log2 ratio ≤ -1)
Conditions in all cases: compound concentration: 200 uM; treatment time: 3 h
ALG13 = target: T1, ALG13 (UniProt Q9NP73)
T1 sequence (whole entry): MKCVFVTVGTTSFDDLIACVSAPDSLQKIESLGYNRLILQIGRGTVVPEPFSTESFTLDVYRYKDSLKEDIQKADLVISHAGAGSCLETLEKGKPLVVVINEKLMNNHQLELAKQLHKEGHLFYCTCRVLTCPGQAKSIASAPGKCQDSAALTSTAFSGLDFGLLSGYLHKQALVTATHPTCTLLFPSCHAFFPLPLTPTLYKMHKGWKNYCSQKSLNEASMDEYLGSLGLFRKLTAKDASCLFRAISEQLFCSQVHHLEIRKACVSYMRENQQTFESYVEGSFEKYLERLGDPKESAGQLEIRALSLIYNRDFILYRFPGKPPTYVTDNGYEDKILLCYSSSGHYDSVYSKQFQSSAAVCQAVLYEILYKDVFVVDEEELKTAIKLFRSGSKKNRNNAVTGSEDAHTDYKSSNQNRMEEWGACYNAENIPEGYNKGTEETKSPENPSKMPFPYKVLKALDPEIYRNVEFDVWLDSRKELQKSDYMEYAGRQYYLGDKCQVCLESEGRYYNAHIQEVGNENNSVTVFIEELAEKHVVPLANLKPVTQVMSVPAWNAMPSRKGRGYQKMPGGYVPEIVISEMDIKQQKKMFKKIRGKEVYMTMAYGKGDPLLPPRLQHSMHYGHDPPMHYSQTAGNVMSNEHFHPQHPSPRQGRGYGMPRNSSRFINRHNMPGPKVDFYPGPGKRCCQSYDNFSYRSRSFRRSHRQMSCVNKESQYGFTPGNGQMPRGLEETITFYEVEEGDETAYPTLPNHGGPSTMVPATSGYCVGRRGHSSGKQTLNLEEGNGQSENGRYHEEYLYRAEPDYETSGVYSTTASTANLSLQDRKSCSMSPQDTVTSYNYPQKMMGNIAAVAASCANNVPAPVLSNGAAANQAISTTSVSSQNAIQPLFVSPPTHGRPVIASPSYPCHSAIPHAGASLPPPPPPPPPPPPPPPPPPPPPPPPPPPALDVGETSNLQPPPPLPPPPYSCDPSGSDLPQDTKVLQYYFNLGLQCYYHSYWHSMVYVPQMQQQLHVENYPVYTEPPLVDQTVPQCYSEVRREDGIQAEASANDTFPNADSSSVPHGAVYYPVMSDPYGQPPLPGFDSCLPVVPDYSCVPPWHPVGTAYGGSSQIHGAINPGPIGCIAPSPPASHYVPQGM
In short: (§1)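 Lysate from HEK293T cells, 495 µg per sample in Tris/CHAPS/IGEPAL buffer with protease inhibitors, was treated for 3 h in triplicate with fragment at 200 µM or vehicle. Biotin-Ahx-Ub-VS was next added at 0.5 µM final for 1 h. The labelled DUBs were enriched with NeutrAvidin, digested with LysC and trypsin, and run by diaPASEF LC-MS/MS, with values given as average log2 fragment/vehicle ratios by unpaired t-test on global-median-normalised Spectronaut quantities of proteins with ≥2 unique peptides.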

ATXN3 = ATXN3 (UniProt P54252)
In short: as §1

BAP1 = target: T2, BAP1 (UniProt Q92560)
T2 sequence (whole entry): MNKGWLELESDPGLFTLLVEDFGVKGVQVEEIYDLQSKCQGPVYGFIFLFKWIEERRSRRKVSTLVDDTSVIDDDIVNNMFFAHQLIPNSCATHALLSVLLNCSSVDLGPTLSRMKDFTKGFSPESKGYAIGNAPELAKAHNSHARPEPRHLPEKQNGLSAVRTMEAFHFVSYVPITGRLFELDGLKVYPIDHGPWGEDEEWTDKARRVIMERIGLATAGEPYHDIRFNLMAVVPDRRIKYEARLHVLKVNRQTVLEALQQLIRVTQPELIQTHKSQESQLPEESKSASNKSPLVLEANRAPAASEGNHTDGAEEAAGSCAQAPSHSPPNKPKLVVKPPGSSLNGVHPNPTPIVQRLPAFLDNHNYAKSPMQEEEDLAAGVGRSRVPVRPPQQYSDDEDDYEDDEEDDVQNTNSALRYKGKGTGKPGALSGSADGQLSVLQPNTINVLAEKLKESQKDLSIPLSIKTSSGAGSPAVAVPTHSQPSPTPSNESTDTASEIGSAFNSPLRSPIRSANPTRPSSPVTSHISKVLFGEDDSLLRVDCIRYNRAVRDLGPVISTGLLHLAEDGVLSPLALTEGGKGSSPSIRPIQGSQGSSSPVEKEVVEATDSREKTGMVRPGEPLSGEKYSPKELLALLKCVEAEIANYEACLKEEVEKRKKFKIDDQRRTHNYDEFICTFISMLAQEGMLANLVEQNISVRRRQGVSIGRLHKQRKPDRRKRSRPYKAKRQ
In short: as §1

EIF3F = EIF3F (UniProt O00303)
In short: as §1

EIF3H = EIF3H (UniProt O15372)
In short: as §1

FAM105A = target: T3, FAM105A (UniProt Q9NUU6)
T3 sequence (whole entry): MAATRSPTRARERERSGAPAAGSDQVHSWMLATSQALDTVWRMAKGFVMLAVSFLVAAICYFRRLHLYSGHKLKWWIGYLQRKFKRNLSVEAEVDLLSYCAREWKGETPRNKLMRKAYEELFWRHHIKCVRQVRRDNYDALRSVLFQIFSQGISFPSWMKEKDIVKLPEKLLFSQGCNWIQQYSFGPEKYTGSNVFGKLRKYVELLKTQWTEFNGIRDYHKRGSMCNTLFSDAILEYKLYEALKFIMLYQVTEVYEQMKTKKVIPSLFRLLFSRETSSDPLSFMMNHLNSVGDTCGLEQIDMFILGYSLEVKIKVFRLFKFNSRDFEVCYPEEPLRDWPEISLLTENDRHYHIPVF
In short: as §1

OTUB1 = OTUB1 (UniProt Q96FW1)
In short: as §1

OTUD4 = target: T4, OTUD4 (UniProt Q01804)
T4 sequence (whole entry): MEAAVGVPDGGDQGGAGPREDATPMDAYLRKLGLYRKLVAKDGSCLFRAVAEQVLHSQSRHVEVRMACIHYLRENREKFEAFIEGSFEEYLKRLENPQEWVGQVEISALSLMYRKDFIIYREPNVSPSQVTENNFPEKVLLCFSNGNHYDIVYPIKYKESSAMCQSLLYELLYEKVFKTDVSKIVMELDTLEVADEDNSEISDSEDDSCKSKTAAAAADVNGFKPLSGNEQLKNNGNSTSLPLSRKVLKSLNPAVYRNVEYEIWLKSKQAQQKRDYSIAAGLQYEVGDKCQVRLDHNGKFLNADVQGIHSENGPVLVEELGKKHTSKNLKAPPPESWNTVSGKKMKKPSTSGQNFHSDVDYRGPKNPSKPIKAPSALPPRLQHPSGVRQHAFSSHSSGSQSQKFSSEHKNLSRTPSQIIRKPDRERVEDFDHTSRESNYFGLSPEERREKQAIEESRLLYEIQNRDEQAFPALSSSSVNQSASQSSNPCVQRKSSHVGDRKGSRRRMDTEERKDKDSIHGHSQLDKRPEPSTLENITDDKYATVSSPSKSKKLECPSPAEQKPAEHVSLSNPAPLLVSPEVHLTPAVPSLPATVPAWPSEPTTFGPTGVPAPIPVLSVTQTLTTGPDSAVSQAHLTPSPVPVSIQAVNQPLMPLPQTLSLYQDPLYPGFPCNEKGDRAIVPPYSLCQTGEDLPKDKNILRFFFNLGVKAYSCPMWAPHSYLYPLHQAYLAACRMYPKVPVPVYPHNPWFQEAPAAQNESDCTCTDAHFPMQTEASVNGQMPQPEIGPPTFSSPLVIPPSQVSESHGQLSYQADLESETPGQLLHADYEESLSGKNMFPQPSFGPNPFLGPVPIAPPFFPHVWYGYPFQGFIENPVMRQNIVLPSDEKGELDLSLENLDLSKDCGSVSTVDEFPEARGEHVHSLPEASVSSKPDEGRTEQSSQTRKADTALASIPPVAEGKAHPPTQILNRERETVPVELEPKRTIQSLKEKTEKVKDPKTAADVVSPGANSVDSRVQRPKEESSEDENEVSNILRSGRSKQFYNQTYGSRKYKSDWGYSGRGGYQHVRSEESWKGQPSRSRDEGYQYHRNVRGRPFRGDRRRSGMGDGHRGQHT
In short: as §1

OTUD5 = target: T5, OTUD5 (UniProt Q96G74)
T5 sequence (whole entry): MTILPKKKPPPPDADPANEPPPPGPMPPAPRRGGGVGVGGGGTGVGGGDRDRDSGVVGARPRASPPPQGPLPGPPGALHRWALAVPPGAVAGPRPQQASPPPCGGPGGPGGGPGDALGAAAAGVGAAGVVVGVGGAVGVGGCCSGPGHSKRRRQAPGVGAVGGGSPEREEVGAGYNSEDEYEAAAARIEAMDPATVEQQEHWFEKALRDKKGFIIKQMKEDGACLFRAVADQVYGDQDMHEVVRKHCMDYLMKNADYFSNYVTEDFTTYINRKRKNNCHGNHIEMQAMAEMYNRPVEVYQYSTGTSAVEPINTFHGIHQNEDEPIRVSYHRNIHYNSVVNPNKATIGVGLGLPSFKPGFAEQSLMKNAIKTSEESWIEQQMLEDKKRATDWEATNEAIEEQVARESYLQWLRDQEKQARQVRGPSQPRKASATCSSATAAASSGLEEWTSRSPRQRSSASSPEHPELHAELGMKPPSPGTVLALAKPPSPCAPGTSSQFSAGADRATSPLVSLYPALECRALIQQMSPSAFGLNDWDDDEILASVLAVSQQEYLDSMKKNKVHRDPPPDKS
In short: as §1

Measured: log2 ratio of Biotin-Ahx-Ub-VS probe labelling

Sequence of EIF3H (O15372 whole entry): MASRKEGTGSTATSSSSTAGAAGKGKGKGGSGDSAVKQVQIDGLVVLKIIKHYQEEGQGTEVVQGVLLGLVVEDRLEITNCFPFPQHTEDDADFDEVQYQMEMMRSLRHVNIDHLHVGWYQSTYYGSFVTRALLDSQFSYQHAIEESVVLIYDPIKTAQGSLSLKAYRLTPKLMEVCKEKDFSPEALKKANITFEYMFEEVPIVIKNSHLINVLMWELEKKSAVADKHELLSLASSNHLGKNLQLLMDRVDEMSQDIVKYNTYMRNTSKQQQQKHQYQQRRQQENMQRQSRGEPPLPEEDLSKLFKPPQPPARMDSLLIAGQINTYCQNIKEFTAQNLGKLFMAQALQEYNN
Sequence of EIF3F (O00303 whole entry): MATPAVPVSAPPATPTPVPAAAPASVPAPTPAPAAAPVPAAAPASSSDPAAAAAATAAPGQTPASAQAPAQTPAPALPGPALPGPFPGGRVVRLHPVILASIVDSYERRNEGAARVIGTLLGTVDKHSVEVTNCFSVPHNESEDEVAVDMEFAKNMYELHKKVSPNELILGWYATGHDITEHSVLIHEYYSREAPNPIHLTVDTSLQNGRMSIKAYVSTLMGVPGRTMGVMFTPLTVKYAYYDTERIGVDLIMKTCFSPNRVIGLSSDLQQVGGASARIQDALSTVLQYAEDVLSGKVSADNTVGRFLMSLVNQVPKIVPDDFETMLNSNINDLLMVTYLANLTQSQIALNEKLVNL
Sequence of ATXN3 (P54252 whole entry): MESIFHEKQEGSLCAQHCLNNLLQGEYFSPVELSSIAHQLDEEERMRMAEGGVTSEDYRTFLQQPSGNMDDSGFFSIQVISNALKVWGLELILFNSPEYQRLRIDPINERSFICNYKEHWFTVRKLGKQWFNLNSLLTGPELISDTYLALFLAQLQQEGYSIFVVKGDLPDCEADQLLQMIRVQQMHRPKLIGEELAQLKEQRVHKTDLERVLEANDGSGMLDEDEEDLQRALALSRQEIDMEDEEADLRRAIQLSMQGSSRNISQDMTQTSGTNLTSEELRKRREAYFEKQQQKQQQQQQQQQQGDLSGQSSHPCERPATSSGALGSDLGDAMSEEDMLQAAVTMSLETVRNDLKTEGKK
Sequence of OTUB1 (Q96FW1 whole entry): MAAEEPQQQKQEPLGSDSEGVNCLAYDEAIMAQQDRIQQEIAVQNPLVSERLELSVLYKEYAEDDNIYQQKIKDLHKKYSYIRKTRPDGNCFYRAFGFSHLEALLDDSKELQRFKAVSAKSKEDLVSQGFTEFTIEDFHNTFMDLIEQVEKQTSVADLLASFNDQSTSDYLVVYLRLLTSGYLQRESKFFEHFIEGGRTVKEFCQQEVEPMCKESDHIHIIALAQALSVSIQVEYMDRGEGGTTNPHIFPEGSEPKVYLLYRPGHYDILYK

Cc1ccc(CN(CCO)C(=O)CCl)cc1
active: BAP1 -1.12
inactive: ALG13 0.163 | ATXN3 -0.225 | EIF3F 0.0155 | EIF3H 0.0625 | FAM105A 0.0195 | OTUB1 -0.0318 | OTUD4 -0.355 | OTUD5 -0.372
